Compounds without any hit were thinned out: in the full panel of roughly 79,000, 15% have a hit. Calls of active or inactive are those of the source. Cut-off read from the data, not from the text of the source: active = growth inhibition above about 70%; inactive = the rest.
Columns and labels:
[1] = NCI Yeast Anticancer Drug Screen. Data for the rad50 strain (AID 155);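 note: 0% = growth of vehicle-only cultures of the same strain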; conditions: S. cerevisiae rad50 strain growth inhibition; at 50.0 µM; active compounds read high
In short: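 Cells are treated with compound, grown, and their growth is then scored against vehicle-only cultures of the same repair-deficient yeast strain.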

[2] = NCI Yeast Anticancer Drug Screen. Data for the mec2-1 strain (AID 157); conditions: S. cerevisiae mec2-1 strain, at 50.0 µM, active compounds read high
In short: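 Strain: mec2-1 (DNA repair/cell cycle alteration). Compound exposure, then growth measured; inhibition expressed relative to vehicle.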

[3] = NCI Yeast Anticancer Drug Screen. Data for the sgs1 mgt1 strain (AID 161);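 note: 0% = growth of cultures given vehicle only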; conditions: S. cerevisiae sgs1 mgt1 strain, at 50.0 µM, active compounds read high
In short: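 Genetically altered yeast, compound exposure, growth inhibition relative to vehicle.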

[4] = NCI Yeast Anticancer Drug Screen. Data for the cln2 rad14 strain (AID 165);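 note: 0% = growth equal to vehicle treated cultures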; conditions: S. cerevisiae cln2 rad14 strain, at 50.0 µM, active compounds read high
In short: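 Compounds are applied to the cln2 rad14 yeast strain, and growth is then compared with that of vehicle-treated cultures to give inhibition.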

[5] = NCI Yeast Anticancer Drug Screen. Data for the bub3 strain (AID 167); conditions: S. cerevisiae bub3 mutant strain, at 50.0 µM, active compounds read high
In short: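 Part of a panel of yeast mutants defective in DNA damage repair or cell cycle regulation. Each strain is grown with compound, and inhibition is calculated relative to solvent-treated cultures.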

[6] = NCI Yeast Anticancer Drug Screen. Data for the mlh1 rad18 strain (AID 175); conditions: S. cerevisiae mlh1 rad18 strain growth inhibition; at 50.0 µM; active compounds read high
In short: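 Read-out is yeast growth inhibition, calculated against vehicle-only controls. The compound was applied to a strain engineered with DNA damage repair alterations.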

Row | Structure (SMILES) | growth inhibition [1] | growth inhibition [2] | growth inhibition [3] | growth inhibition [4] | growth inhibition [5] | growth inhibition [6]
1 | CNP(=S)(Oc1cc(Cl)c(Cl)cc1Cl)N1CCN(c2ccc(Cl)cc2)CC1 (stereo not given) | -0.5% (inactive) | 2% (inactive) | 4.35% (inactive) | -0.9% (inactive) | -2.9% (inactive) | 16.4% (inactive)
2 | CC1(C)N=C(N)N=C(N)N1c1ccc(CCc2ccc(S(=O)(=O)F)cc2Cl)c(Cl)c1 | 99.4% (active) | 99.7% (active) | 99.7% (active) | 81.5% (active) | 99.2% (active) | 99.5% (active)
3 | [C-]#[O+].[Cl][Ru]([Cl])([Cl])([Cl])[Cl] | -7.05% (inactive) | -8.95% (inactive) | 35% (inactive) | -6.75% (inactive) | 11.3% (inactive) | 1.9% (inactive)
4 | CCCCSP(=O)(SCCCC)N1CCCCC1 | 98.9% (active) | 99.2% (active) | 98.8% (active) | 97.8% (active) | 98.8% (active) | 99% (active)
5 | CCC(=O)C(CC(C)[N+](C)(C)C)(c1ccccc1)c1ccccc1 (stereo not given) | -3.05% (inactive) | -4.95% (inactive) | -4.6% (inactive) | 3.35% (inactive) | -18.5% (inactive) | 6.5% (inactive)
6 | C#CC(C)N1CCC2(CC1)C(=O)NCN2c1ccccc1 (stereo not given) | -19.3% (inactive) | -6.1% (inactive) | -15.7% (inactive) | -2.85% (inactive) | -4.05% (inactive) | 0.65% (inactive)
7 | COc1cc2c(c3oc4cccc(O)c4c(=O)c13)[C@@H]1C=CO[C@@H]1O2 | -11.6% (inactive) | -15.2% (inactive) | -7.05% (inactive) | 26.1% (inactive) | -8.7% (inactive) | -8.9% (inactive)
8 | NS(=O)(=O)c1cc(N(CCCl)CCCl)c([N+](=O)[O-])cc1[N+](=O)[O-] | -72.8% (inactive) | -36.8% (inactive) | -12.5% (inactive) | 2.1% (inactive) | -16.1% (inactive) | -34.5% (inactive)
9 | COc1ccc(S(=O)(=O)F)cc1N | -18.6% (inactive) | -32.5% (inactive) | -21.6% (inactive) | 4.35% (inactive) | -14.3% (inactive) | -22.4% (inactive)
10 | COC(C)C(O)(C(=O)OCC1=CCN2CCC(O)C12)C(C)(C)O (stereo not given) | 1.25% (inactive) | -5.35% (inactive) | 21.4% (inactive) | 5.4% (inactive) | 10.1% (inactive) | -52.4% (inactive)
11 | C1C2CC3C1C1CN3C21 (stereo not given) | 16.9% (inactive) | 2.65% (inactive) | 5.45% (inactive) | -28% (inactive) | -8.8% (inactive) | 12.2% (inactive)
12 | CC(=O)OC1CCC2(C)C(CCC3C2CCC2(C)C(c4ccc(=O)oc4)C(OC(C)=O)CC32O)C1 (stereo not given) | 45.5% (inactive) | 0.05% (inactive) | 21.3% (inactive) | 4.5% (inactive) | -4.45% (inactive) | -0.5% (inactive)
13 | CCC1(C/C=C/Cl)C(=O)NC(=O)NC1=O | 7.65% (inactive) | -3.5% (inactive) | -29.5% (inactive) | -38.5% (inactive) | 6.45% (inactive) | -29.1% (inactive)
14 | ClCc1ccc(Cl)c(Cl)c1 | 16.1% (inactive) | 3.8% (inactive) | -3.05% (inactive) | 10.4% (inactive) | 1.5% (inactive) | -20.4% (inactive)
15 | O=C(Nc1cc(Cl)c(Cl)cc1Cl)C(=O)C1C(=O)NC(=S)NC1=O | 0.35% (inactive) | -8.2% (inactive) | -9% (inactive) | 9.75% (inactive) | 12.9% (inactive) | -22.4% (inactive)
16 | c1ccc(CC2NC(Cc3ccccc3)N3C(Cc4ccccc4)N23)cc1 (stereo not given) | -2.65% (inactive) | 1.9% (inactive) | 0.9% (inactive) | -6.25% (inactive) | 9% (inactive) | 3.45% (inactive)
17 | CCOC(=N)CC(O)C(Cl)(Cl)Cl (stereo not given) | -2.05% (inactive) | 1.7% (inactive) | -10.1% (inactive) | -47.2% (inactive) | 22% (inactive) | -6.25% (inactive)
18 | C[N+]1(C)CCCC1c1cccnc1 (stereo not given) | 42.8% (inactive) | 7.35% (inactive) | -2.45% (inactive) | -15.2% (inactive) | 14.4% (inactive) | 29.9% (inactive)
19 | CCC[CH2][Sn]([CH2]CCC)([n]1cncn1)[n]1cncn1 | 92.2% (active) | 96.1% (active) | 93.7% (active) | 78.2% (active) | 88.5% (active) | 93.8% (active)
20 | C=[CH][Sn]([CH]=C)([c]1ccccc1)[c]1ccccc1 | -7.5% (inactive) | -12.8% (inactive) | -14.2% (inactive) | -0.65% (inactive) | -26.8% (inactive) | 12.3% (inactive)

Row | Structure (SMILES) | growth inhibition [1] | growth inhibition [2] | growth inhibition [3] | growth inhibition [4] | growth inhibition [5] | growth inhibition [6]
21 | CCCOC(=O)c1ccccc1N | 6.05% (inactive) | -1.25% (inactive) | -1.55% (inactive) | -16.9% (inactive) | -4.75% (inactive) | -19.4% (inactive)
22 | CN(C)C(=O)Sc1ccc(S(=O)(=O)F)cc1[N+](=O)[O-] | 65.5% (inactive) | 36.9% (inactive) | 76.7% (active) | 42.5% (inactive) | 34.4% (inactive) | 34.6% (inactive)
23 | O=C(O)c1ccc([N+](=O)[O-])c([N+](=O)[O-])c1 | 22.2% (inactive) | 4.95% (inactive) | 32.9% (inactive) | 7.05% (inactive) | 10% (inactive) | 24.6% (inactive)
24 | CN(C)C1(c2ccc3ccccc3c2)CSC1 | -0.4% (inactive) | -16.6% (inactive) | 0.55% (inactive) | -16.2% (inactive) | -29.8% (inactive) | 2.25% (inactive)
25 | NC1CCCC[C@H]1N.N[C@@H]1CCCC[C@@H]1N.O=C(P(=O)([O-])[O-])P(=O)([O-])[O-].[Pt+4].[Pt+4] | 20.2% (inactive) | 3.85% (inactive) | -13.7% (inactive) | 2.7% (inactive) | -6.6% (inactive) | 10.3% (inactive)
26 | C/C=C\C(C)=C/C(C)C(=O)CC(O)CC1CC(=O)NC(=O)C1 (stereo not given) | 11.6% (inactive) | -20.4% (inactive) | -6.9% (inactive) | 11.8% (inactive) | 7.85% (inactive) | 13.3% (inactive)
27 | O=P(O)(O)CCP(=O)(O)O | -14.5% (inactive) | 17.9% (inactive) | -13.4% (inactive) | 21.8% (inactive) | -13.7% (inactive) | -13.7% (inactive)
28 | COc1ccc2c(c1OC)C[N+]1(C)CCc3cc4c(cc3C1=C2)OCO4 (stereo not given) | 21.6% (inactive) | -0.5% (inactive) | -12.8% (inactive) | -1.95% (inactive) | -2.2% (inactive) | -2% (inactive)
29 | C[C@]12CCC(=O)C[C@@H]1CC[C@@H]1[C@@H]2CC[C@]2(C)[C@@H](OC(=O)N(CCCl)N=O)CC[C@@H]12 | 36.8% (inactive) | 33.8% (inactive) | 24.5% (inactive) | 55.2% (inactive) | 29.9% (inactive) | 60.1% (inactive)
30 | COc1ccc([N+](=O)[O-])cc1 | 23.6% (inactive) | -5.8% (inactive) | 12.6% (inactive) | 20.9% (inactive) | 1.1% (inactive) | -20.9% (inactive)
31 | [C-]#[N+]CS(=O)(=O)c1ccc(C)cc1 | -17.4% (inactive) | -11.1% (inactive) | -7.3% (inactive) | 11.1% (inactive) | 3.85% (inactive) | 1.4% (inactive)
32 | CCC1(CCOc2ccccc2)C(=O)NC(=O)NC1=O | -10.9% (inactive) | -1.45% (inactive) | 1.3% (inactive) | -6.55% (inactive) | 1.6% (inactive) | -1.85% (inactive)
33 | CN1C2CCC1C(O)C(c1ccccc1)C2 (stereo not given) | 6.15% (inactive) | 9.25% (inactive) | -0.05% (inactive) | -11.8% (inactive) | 0.45% (inactive) | -0.6% (inactive)
34 | C=C1[C@@H](C)[C@H]2[C@H](Cc3ccccc3)NC(=O)[C@]23OC(=O)/C=C/[C@H](O)CCC[C@@H](C)C/C=C/[C@H]3[C@@H]1O | 53.4% (inactive) | 25.8% (inactive) | 24.6% (inactive) | 39% (inactive) | 58.8% (inactive) | 58.5% (inactive)
35 | NC(c1ccccc1)C(O)c1ccc(O)cc1 (stereo not given) | 19.4% (inactive) | 12.3% (inactive) | 10.1% (inactive) | -10.6% (inactive) | 1.05% (inactive) | -8.35% (inactive)
36 | COc1cccc(/C=N/[N-]C(=O)c2ccncc2)c1[O-].[Mn+2].[OH3+] | 9.15% (inactive) | 12.5% (inactive) | 7.35% (inactive) | 9.95% (inactive) | 4.7% (inactive) | 20.6% (inactive)
37 | CN(C)C(=O)CCCc1ccc(N(CCCl)CCCl)cc1 | 19.6% (inactive) | -1.85% (inactive) | 5.3% (inactive) | 9.55% (inactive) | -0.9% (inactive) | 9.6% (inactive)
38 | COc1ccccc1[As](=O)(O)c1ccccc1 | -6.45% (inactive) | -0.85% (inactive) | -1.45% (inactive) | -47.6% (inactive) | -11% (inactive) | 5.25% (inactive)
39 | CCCCCCCCCCCCCCCCCC(=O)[O][Pb]([CH3])([CH3])[CH3] | 0.8% (inactive) | 0.5% (inactive) | 18.8% (inactive) | 21.6% (inactive) | 2.8% (inactive) | 13.1% (inactive)
40 | CCC(C)(Cl)c1ccccc1 (stereo not given) | -11.7% (inactive) | -21.6% (inactive) | -13.6% (inactive) | -0.4% (inactive) | -21.4% (inactive) | -14.1% (inactive)

From PubChem BioAssay (NCI)
